Out of some 310,000 compounds screened, about 14,000 (4.5%) showed an effect of 50% or more. Effects have a minus sign here. The entries come from a sample that favours strong results as a whole.
The molecules below were run against human ether-à-go-go-related gene (hERG) potassium channel (human, UniProt Q12809) (assay: primary screen, population patch clamp on CHO cells stably expressing hERG; higher = less effect of the substance).
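Note: peak tail current of the secondary pulse compared with the same well before compound.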

human ether-à-go-go-related gene (hERG) potassium channel, sequence (Q12809 whole entry, looked up): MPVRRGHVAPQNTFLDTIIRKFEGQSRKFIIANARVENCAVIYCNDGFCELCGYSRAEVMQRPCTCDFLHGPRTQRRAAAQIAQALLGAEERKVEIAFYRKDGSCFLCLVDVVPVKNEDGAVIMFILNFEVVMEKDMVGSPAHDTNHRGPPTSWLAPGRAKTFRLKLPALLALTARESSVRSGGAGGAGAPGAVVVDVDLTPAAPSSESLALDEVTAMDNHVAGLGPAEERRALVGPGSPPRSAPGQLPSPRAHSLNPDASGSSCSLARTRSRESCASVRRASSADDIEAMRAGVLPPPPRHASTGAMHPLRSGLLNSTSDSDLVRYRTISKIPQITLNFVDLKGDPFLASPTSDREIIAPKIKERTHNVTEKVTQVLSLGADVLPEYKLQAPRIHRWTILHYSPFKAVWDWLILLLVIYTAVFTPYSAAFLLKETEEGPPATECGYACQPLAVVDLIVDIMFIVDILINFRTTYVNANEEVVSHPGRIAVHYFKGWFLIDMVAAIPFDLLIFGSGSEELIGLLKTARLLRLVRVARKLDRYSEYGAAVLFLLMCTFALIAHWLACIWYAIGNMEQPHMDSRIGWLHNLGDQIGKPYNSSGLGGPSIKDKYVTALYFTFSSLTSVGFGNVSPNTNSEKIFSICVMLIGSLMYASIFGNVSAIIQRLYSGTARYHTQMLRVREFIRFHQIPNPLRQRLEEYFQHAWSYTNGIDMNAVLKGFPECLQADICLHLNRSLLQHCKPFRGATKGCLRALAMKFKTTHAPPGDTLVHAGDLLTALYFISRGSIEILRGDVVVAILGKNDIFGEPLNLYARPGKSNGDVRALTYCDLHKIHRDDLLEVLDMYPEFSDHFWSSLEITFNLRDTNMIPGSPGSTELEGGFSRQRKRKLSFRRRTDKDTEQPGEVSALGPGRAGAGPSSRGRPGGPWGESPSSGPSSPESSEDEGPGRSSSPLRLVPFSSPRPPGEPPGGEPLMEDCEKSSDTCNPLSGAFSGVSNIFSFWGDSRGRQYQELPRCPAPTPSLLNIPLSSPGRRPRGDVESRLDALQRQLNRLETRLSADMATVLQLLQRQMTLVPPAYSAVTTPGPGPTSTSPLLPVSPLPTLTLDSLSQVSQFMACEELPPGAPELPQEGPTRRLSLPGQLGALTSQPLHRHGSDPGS

Row | SMILES | hERG current change (%, negative = inhibition) at 10uM [%]
1 | COc1ccc(S(=O)(=O)NCc2ccc(C(=O)NCCCN3CC(C)CC(C)C3)cc2)cc1 (centres unmarked) | -28.1
2 | CCCc1[nH]n(-c2nc3ccccc3s2)c(=O)c1C=NCCCN(CC)CC | -75.9
3 | COC(=O)c1c(C)[nH]c(C(=O)/C=C/c2ccccc2)c1C | 1.52
4 | CCN(CC)S(=O)(=O)c1ccc(C(=O)OCCN2C(=O)CCC2=O)cc1 | -7.82
5 | CN(C)c1ccc(C(=S)N2CCCCC2)cc1 | 8.24
6 | O=C(CN1CCN(C/C=C/c2ccccc2)CC1)Nc1ccccc1C(=O)NC1CC1 | -80.5
7 | CCS(=O)(=O)N1N=C(c2cccc(NS(C)(=O)=O)c2)CC1c1ccccc1 (centres unmarked) | -16.9
8 | CC(C)Cc1ccc(C(C)C(=N)N)cc1.Cl (centres unmarked) | -6.14
9 | COc1ccccc1N1CCN(Cc2nnnn2CCc2ccccc2)CC1.Cl | 8.3
10 | Cc1nc(S/C(=C/c2ccc(-c3ccc(C(=O)O)cc3)o2)C(=O)O)n[nH]1 | -11.4
11 | COc1cc(/C=C/C(=O)Nc2cc(S(=O)(=O)N3CCOCC3)ccc2N2CCCC2)cc(OC)c1OC | 24
12 | CC(C)(C)OC(=O)N1CCC(CC2CC(c3cccc(Br)c3)=NO2)(C(=O)NCC2CCCCC2)CC1 (centres unmarked) | 13.7
13 | Clc1ccc2nnnc(-c3ccccc3)c2c1 | -9.98
14 | Cc1cc(OCC(=O)NNC(=O)CCc2ccccc2)ccc1Br | 17.6
15 | CCN1CCN(c2ccc(S(=O)(=O)N3CCOCC3)cc2NC(=O)/C=C/c2ccc([N+](=O)[O-])cc2)CC1 | -71.8
16 | COc1ccc(N2CCN(C(=O)COc3ccc4ccccc4c3)CC2)cc1 | 5.36
17 | Cc1nnsc1C(=O)N1CCCC(N2CCN(c3ccc(F)cc3)CC2)C1 (centres unmarked) | -12.3
18 | Cc1ccnc(-n2c(C)cc(/C=C3\C(=O)NC(=S)N(C)C3=O)c2C)c1 | 12.9
19 | CC1C(=O)N2CCCc3cc(NC(=O)C4CCCCC4)cc1c32 (centres unmarked) | 4.17
20 | O=C(O/N=C\c1ccc(N2CCOCC2)c([N+](=O)[O-])c1)c1ccc(F)cc1 | -6.14
21 | CCOC(=O)c1ccc(NC(=O)CN2CCN(c3ccccc3)CC2)cc1 | 5.34

Row | SMILES | hERG current change (%, negative = inhibition) at 10uM [%]
22 | COc1ccc(C(=O)Nc2ccc(N3CCOCC3)cc2)cc1OC | 1.36
23 | CCOc1ccc(NC(=S)NN2C(C)CCCC2C)cc1 (centres unmarked) | 6.62
24 | Cc1cccc(OCC(=O)Nc2nnc(-c3ccco3)s2)c1 | -1.94
25 | COc1ccc(OCCCC(=O)Nc2ccc(N3CCCCC3)cc2)cc1.Cl | -1.87
26 | CCOc1ccc(-c2cc(C(=O)N/N=C(\C)c3cccnc3)c3ccccc3n2)cc1 | 10.6
27 | Nc1nc(COC(=O)C2CCN(C(=O)c3ccc(Cl)cc3)CC2)nc(Nc2ccccc2)n1 | -67.8
28 | CNS(=O)(=O)c1cc(O)c2c(S(=O)(=O)NC)cccc2c1 | 11
29 | COC(=O)C1=C(N)Oc2cc(C)n(CCCn3ccnc3)c(=O)c2C1c1ccc(Cl)cc1 (centres unmarked) | -59.8
30 | COCCCN1C2=C(C(=O)CC(C)(C)C2)C(c2ccc(O)c(OC)c2)C2=C1CC(C)(C)CC2=O | 11.2
31 | CCN(CC)S(=O)(=O)c1cccc(C(=O)NCC(=O)OCC(=O)NCc2ccccc2)c1 | -7.41
32 | O=C(CN1CCN(Cc2ccccc2)CC1)c1c[nH]c2ccccc12 | -56.5
33 | Cc1ccc(NC(=O)c2ccc3nc(N4CCOCC4)sc3c2)c(Cl)c1 | 6.14
34 | COc1ccc(Cn2nnnc2CN(CCCN2CCOCC2)Cc2cc3cc(OC)ccc3[nH]c2=O)cc1 | -42.7
35 | COc1ccc(/C(C)=N/NC(=O)CNC(=O)/C=C\c2ccccc2)c(OC)c1 | -9.28
36 | CCOC(=O)c1ccc(NC(=O)c2ccnn2C)cc1 | 4.61
37 | Cc1ccc(NC(=S)NNC(=O)c2ccc(N3CCOCC3)c([N+](=O)[O-])c2)cc1Cl | 6.24
38 | CC(=O)c1ccccc1NC(=O)C1CCCN(C(=O)c2ccc(Cl)cc2)C1 (centres unmarked) | -25.6
39 | O=C(NCc1ccccn1)c1ccccc1OCc1ccc(F)cc1 | -56.9
40 | COc1ccc(-c2coc3cc(O)ccc3c2=O)cc1 | -5.05
41 | COCCNc1nc2c(c(=O)n(Cc3ccccc3F)c(=O)n2C)n1C | -15.8
42 | CCCCCn1c(NCc2ccco2)nc2ccccc21 | -74.8

Row | SMILES | hERG current change (%, negative = inhibition) at 10uM [%]
43 | COc1cc(NS(=O)(=O)c2cc3c(cc2C)NC(=O)CO3)cc(OC)c1 | -62.2
44 | CN(C(=O)CSc1nc(-c2ccccc2)cs1)C1CCS(=O)(=O)C1 (centres unmarked) | -19.6
45 | CC(C)(C)c1cc(NC(=O)CSc2nnc(NCc3ccccc3)s2)n(-c2ccccc2)n1 | -50.1
46 | CCCOC1CCCN(C(=O)c2cc(COc3ccc(-n4cncn4)cc3)on2)C1 (centres unmarked) | -79
47 | Cc1nc(N)nc(Nc2ccc(Cl)cc2)c1Br | -7.99
48 | Cc1cc(-c2nnco2)c(C)n1-c1ccccc1 | -1.71
49 | Cc1cc(C)cc(NC(=O)COc2coc(CN3CCc4ccccc43)cc2=O)c1 | 2.85
50 | COc1cccc(-n2nc(C(=O)N3CC(C)CC(C)C3)c3ccccc3c2=O)c1 (centres unmarked) | 3.43
51 | O=C1CN(C(=O)COc2ccc([N+](=O)[O-])cc2Cl)c2ccccc2N1 | -61.2
52 | C/C=C\C(=O)Nc1cccc(C2=NOC3(C2)C[C@@H](C(N)=O)N(C(=O)CCCCC)C3)c1 (some centres unmarked) | -31
53 | O=c1oc2cc(OCc3ccc(C(F)(F)F)cc3)ccc2cc1-c1ccccn1 | 10.4
54 | CC(=O)c1ccc(S(=O)(=O)NCCc2cn3ccc(C)cc3n2)cc1 | -29.9
55 | O=C1N(Cc2cccc(Cl)c2)C[C@@H]2C[C@@H](c3ccccn3)N3CCC[C@@]123 | -18.5
56 | CC(=O)Nc1ccc(S(=O)(=O)N2CCCC2)cc1 | 12.1
57 | O=c1c(-c2ccc(Br)cc2)coc2c(CN3CCOCC3)c(O)ccc12 | -20.7
58 | Cn1cccc1Cc1nnc(SCC(=O)NCCc2ccccc2)n1-c1ccc(F)cc1 | -21.6
59 | O=C(Cn1c(CO)nc2ccccc21)Nc1cc(C(F)(F)F)ccc1N1CCOCC1 | 1.37
60 | CN1CCN(C2=Cc3ccccc3Sc3cc(F)c(Cl)cc32)CC1.O=C(O)/C=C\C(=O)O | -12.4
61 | Brc1ccc2ncnc(NCc3ccccc3)c2c1 | -10.3
62 | O=C(Cn1cnc2c(cnn2-c2ccccc2Cl)c1=O)N1CCc2ccccc21 | -0.441

Source: PMC4336329 (PLoS ONE, 2015)
